# Test results taken from PubChem BioAssay AID652115 (Broad Institute, 2013).
# Out of some 330,000 compounds screened, about 3,800 (1.2%) were called active. Rule as the data show it: active = inhibition above about 15%; inconclusive = no clear call, values can overlap the other calls; inactive = below that. What follows is part of a selection rich in actives, with near analogues and random picks from the rest.
# Molecular target: NAD-dependent protein deacylase sirtuin-5, mitochondrial (Homo sapiens) (UniProt Q9NXA8)
# Assay: SIRT5 desuccinylase inhibitors, primary screen, biochemical, fluorescence imaging, single point, set 5 (AID 652115)
# Details: Purified SirT5, succinyl-peptide AMC, trypsin-coupled fluorescence; at 15 µM; active compounds read high
# Chain of NAD-dependent protein deacylase sirtuin-5, mitochondrial (Homo sapiens) (Q9NXA8 whole entry, looked up): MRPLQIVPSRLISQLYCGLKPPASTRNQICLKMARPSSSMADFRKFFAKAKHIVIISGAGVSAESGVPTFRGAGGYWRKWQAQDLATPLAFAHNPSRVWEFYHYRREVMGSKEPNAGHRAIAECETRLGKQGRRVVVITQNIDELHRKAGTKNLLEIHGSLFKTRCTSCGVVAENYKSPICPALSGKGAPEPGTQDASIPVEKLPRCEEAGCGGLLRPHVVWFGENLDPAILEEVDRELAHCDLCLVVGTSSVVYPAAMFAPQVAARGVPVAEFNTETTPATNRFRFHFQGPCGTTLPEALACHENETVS
row,Compound,inhibition
1,CC(=O)Nc1ccc(C(=O)C(Cc2ccccc2)N(C)C)cc1 (stereo not given),18.6% (active)
2,COC(=O)C1=C(c2ccc(OCc3ccccc3)cc2)C[C@@H]2CC[C@H]1N2C(=O)NCc1cccc(F)c1,-8.66% (inactive)
3,COc1ccc(CN2C(=O)NC(=O)/C(=C\c3ccc(OC)c(OC)c3OC)C2=O)cc1,-0.842% (inactive)
4,COc1ccc(N2C(=O)/C(=C/c3ccco3)C(=O)NC2=S)cc1,44.4% (active)
5,COc1cccc(N2C(=O)NC(=O)/C(=C\c3cn(C)c4ccccc34)C2=O)c1,-7.3% (inactive)
6,S=C(NCCc1ccccc1)N1Cc2cc(N3CCOCC3)ccc2-n2nncc2C1,0.564% (inactive)
7,COC(=O)[C@H]1[C@H](CO)[C@H]2Cn3c(cccc3=O)[C@H]2N1CC1CC1,0.308% (inactive)
8,O=C1NCN(c2ccccc2)C12CCN(C(c1cccs1)c1nnnn1C1CCCCC1)CC2 (stereo not given),3.05% (inactive)
9,O=C(COC(=O)Cc1ccccc1)Nc1ccc(F)cc1,-1.48% (inactive)
10,CC(Cc1ccccc1)NC=O (stereo not given),-0.859% (inactive)
